Assay outcomes: PubChem BioAssay, National Center for Advancing Translational Sciences (NCATS)
Only a selection was taken, and hits are over-represented in it overall.
TDP1 cell noCPT: qHTS for Inhibitors of human tyrosyl-DNA phosphodiesterase 1 (TDP1): qHTS in cells in absence of CPT; DT40 Tdp1-/- hTDP1 cells, no CPT, ATP luminescence, 48 h; Potency, µM (series often up to 46.2 µM), inactives show at the top dose activity change, negative = growth inhibition, most hits filed as inhibitors; 15% of 420,000 active; AID 686978, 2013; also: potency is read from the fitted curve at half-maximal effect; nearly all actives have a fitted effect of over 55% in size
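Readout: luminescence from CellTiter-Glo after 30 min in the dark at RT. Cells: DT40 Tdp1-/- with stable hTDP1, 400/well. Exposure: compounds alone, ≥48 hr, 37 °C.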
DT40 TDP1 CPT: growth inhibition of DT40 Tdp1-/-;hTDP1 cells with camptothecin (screen for TDP1 inhibitors); AID 686979; Potency, µM (series often up to 46.2 µM), for the others: at the highest dose activity change, negative = growth inhibition, actives largely listed as inhibitors; 12% of 420,000 active; chicken DT40 Tdp1-/-;hTDP1 cells + 20 nM CPT, ATP luminescence, 48 h; also: potency is read from the fitted curve at half-maximal effect; nearly all actives have a fitted effect of over 55% in size
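Cell growth measured by CellTiter-Glo luminescence after a minimum 48 h, 37 C compound exposure with 20 nM CPT in Tdp1-knockout DT40 cells stably expressing hTDP1, seeded 400/well; qHTS titration format.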
HT1080 IDH1KD tx: HT-1080 IDH1 knockdown cell toxicity (counter line) | HT-1080 IDH1 knockdown viability, ATP luminescence, 48 h | Potency, µM (doses to about 46.1 µM), for inactives: at the highest dose activity, negative = toxicity, actives largely listed as cytotoxic | 2% of 360,000 active;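 also: potency is read from the fitted curve at half-maximal effect; 0% = DMSO wells and -100% = cell-free medium wells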
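HT-1080-IDH1KD cells (IDH1 knocked down), 750/well in RPMI with 5% FBS, treated with compound 48 h at 37 degrees C. Viability by CellTiter-Glo luminescence, normalised to DMSO and no-cell wells; concentration-response curves classed.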
ALOX12 inh: inhibitors of human 12S-lipoxygenase ALOX12 | P18054 | purified 12hLO, xylenol orange hydroperoxide absorbance | Potency, µM (top dose mostly 108 µM), for the others: at the top dose activity change, negative = inhibition, hits mostly inhibitors | 1.1% of 580,000 active | AID 1671190; also: potency is read from the fitted curve at half-maximal effect
Target sequence (P18054 whole entry, looked up): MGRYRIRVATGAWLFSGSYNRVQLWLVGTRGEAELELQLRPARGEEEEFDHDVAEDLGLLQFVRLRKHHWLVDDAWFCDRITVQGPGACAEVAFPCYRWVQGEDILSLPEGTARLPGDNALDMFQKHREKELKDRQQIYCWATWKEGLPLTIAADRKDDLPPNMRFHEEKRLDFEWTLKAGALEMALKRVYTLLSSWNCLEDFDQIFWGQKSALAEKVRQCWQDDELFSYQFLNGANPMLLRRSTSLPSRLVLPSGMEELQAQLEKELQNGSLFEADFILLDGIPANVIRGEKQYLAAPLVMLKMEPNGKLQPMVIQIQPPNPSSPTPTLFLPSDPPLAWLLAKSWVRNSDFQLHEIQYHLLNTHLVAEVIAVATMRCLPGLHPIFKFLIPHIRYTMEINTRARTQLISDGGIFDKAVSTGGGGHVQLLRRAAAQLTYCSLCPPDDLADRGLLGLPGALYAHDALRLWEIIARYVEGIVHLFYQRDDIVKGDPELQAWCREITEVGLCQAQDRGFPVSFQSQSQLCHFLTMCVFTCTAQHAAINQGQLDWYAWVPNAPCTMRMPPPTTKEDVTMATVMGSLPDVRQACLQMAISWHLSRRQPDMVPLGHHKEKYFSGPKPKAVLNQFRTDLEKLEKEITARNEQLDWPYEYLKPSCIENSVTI
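Purified human 12hLO at 150 nM in 25 mM Hepes, 0.01% Triton X-100, pH 7.0, preincubated 15 min at room temperature with compound. Reaction started with 40 uM arachidonic acid, 30 min at room temperature. Hydroperoxide measured by Fe-xylenol orange, 573/405 nm absorbance ratio.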
HT1080NT lethal: kills 2HG-producing HT-1080-NT fibrosarcoma cells; HT-1080-NT fibrosarcoma viability, CellTiter-Glo ATP luminescence, 48 h; Potency, µM (doses to about 46.1 µM), for the others: top-dose activity, negative = less viability, actives largely listed as cytotoxic; 1.6% of 360,000 active; AID 686970;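 also: NT is the 2HG producing partner of a matched IDH1 knockdown line; potency is read from the fitted curve at half-maximal effect; 0% = DMSO-treated cells and -100% = media-only wells without cells; nearly all actives have a fitted effect of over 55% in size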
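HT-1080-NT fibrosarcoma cells (2HG-overproducing), 750 cells/well in RPMI with 5% FBS, dosed after 2 h and incubated 48 h at 37C. CellTiter-Glo luminescence normalized to DMSO and no-cell wells; concentration-response curves fitted and classed.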
IL1B secr inh: blocks inflammasome-driven IL-1 beta release; THP-1 LPS/ATP IL-1B secretion, AlphaLISA, 16 h; active compounds read low; activity change, % at 57.5 µM; 4.7% of 360,000 active; AID 743279; in the data active = activity change below about -50%; inconclusive = mostly about -30% to -49%
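THP-1 cells pretreated 1 hr with compounds (up to 57.5 uM final), then stimulated with LPS (250 ng/mL final) plus ATP (1.25 mM final); secreted IL-1B measured by AlphaLISA after 16 hr, decreased signal indicating inhibition.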
* = called active by the depositor; [ ] = another dose, or the depositor's remark. Unless noted, calls follow the shape of the dose curve; as a rule, active = well fitted curve in the direction sought with a large enough effect; inconclusive = small, poorly fitted or top-dose-only effect, or another doubt; inactive = no such curve, though single readings can be large; an effect the other way counts as inactive or inconclusive. Unless noted, % is scaled to controls: 0 for no effect and ±100 for the full control effect.

`COc1cccc(CCC(=O)NCC23CCCC=C2N(C)C(=O)CC3)c1` (configuration not stated) gave ALOX12 inh 42%.
CCOc1ccc(-c2cc(C(=O)O)c3ccccc3n2)cc1 was read as TDP1 cell noCPT inconclusive, DT40 TDP1 CPT inconclusive, HT1080 IDH1KD tx 11µM*, ALOX12 inh inconclusive, HT1080NT lethal inconclusive and IL1B secr inh 21.
`COc1ccc(NC(=O)N2CCC(Oc3ccc(-c4noc(C5CC5)n4)cc3)C2)cc1` (configuration not stated) gave ALOX12 inh 41%.
Screening CSc1ccc(Cn2c(C)c(C(=O)NCc3cccc(C)c3)sc2=O)cc1 returned TDP1 cell noCPT inconclusive, DT40 TDP1 CPT 23µM*, HT1080 IDH1KD tx inconclusive, ALOX12 inh 1%, HT1080NT lethal -9% and IL1B secr inh -65*.
COc1cccc(-c2nc3cnccn3c2NCCC(=O)Nc2ccc(F)cc2C)c1 was read as ALOX12 inh 17%.
COc1cccc(CNC(=O)c2[nH]c3cc(C)ccc3c2Sc2ccccc2)c1 was read as TDP1 cell noCPT 15µM*, DT40 TDP1 CPT inconclusive and ALOX12 inh -24%.
For Cc1noc(C)c1S(=O)(=O)N1CCC(C(=O)N2CCN(c3ccccc3)CC2)CC1 the results were TDP1 cell noCPT inconclusive, DT40 TDP1 CPT 0% and ALOX12 inh -13%.
Screening O=C(O)CSc1nc2ccccc2nc1N1CCCCC1 returned TDP1 cell noCPT 7%, DT40 TDP1 CPT 2% and ALOX12 inh -25%.
For CCOC(=O)N1CCc2c(sc3c2C(=O)NC(c2ccc(C(=O)OC)cc2)N3)C1 (configuration not stated) the results were TDP1 cell noCPT 13µM*, DT40 TDP1 CPT 7.3µM* and ALOX12 inh -20%.
Screening CCOC(=O)/C(=C\c1ccccc1)C(=O)CCN1CCOCC1 returned TDP1 cell noCPT 1.5µM*, DT40 TDP1 CPT 1.6µM*, HT1080 IDH1KD tx 7%, ALOX12 inh inconclusive, HT1080NT lethal 6% and IL1B secr inh -1.
O=C(Nc1cccc(C(=O)Nc2ccc(Br)cc2)c1)c1ccccc1 was read as TDP1 cell noCPT 12µM*, DT40 TDP1 CPT inconclusive, HT1080 IDH1KD tx -15%, ALOX12 inh 8%, HT1080NT lethal -2% and IL1B secr inh -5.
`COc1ccc(CC(=O)OCC(=O)NCCc2ccccc2)cc1OC` gave TDP1 cell noCPT -11%, DT40 TDP1 CPT -4%, HT1080 IDH1KD tx -6%, ALOX12 inh -22%, HT1080NT lethal -5% and IL1B secr inh -4.
`CCOC(=O)C1=CCC(c2ccco2)N(S(=O)(=O)c2ccc(C)cc2)C1` (configuration not stated) gave TDP1 cell noCPT inconclusive, DT40 TDP1 CPT inconclusive, HT1080 IDH1KD tx -19%, ALOX12 inh inconclusive, HT1080NT lethal -24% and IL1B secr inh 55.
`COC(=O)c1c(NC(=O)CCl)sc(C(=O)N2CCOCC2)c1C` gave TDP1 cell noCPT 5.2µM*, DT40 TDP1 CPT inconclusive, HT1080 IDH1KD tx 18µM*, ALOX12 inh -10%, HT1080NT lethal 7.3µM* and IL1B secr inh -98*.
COc1ccc(OC)c(NC(=O)C2(C)CCN2C(=O)Cc2ccc(Cl)cc2Cl)c1 (configuration not stated) was read as TDP1 cell noCPT 18µM*, DT40 TDP1 CPT 21µM*, HT1080 IDH1KD tx 3%, ALOX12 inh 14%, HT1080NT lethal -19% and IL1B secr inh -1.
O=C1Nc2cc(C(=O)N3CCc4ccccc4C3)ccc2S/C1=C\c1ccccc1 was read as TDP1 cell noCPT 0%, DT40 TDP1 CPT 8%, HT1080 IDH1KD tx 5%, ALOX12 inh -8%, HT1080NT lethal 9% and IL1B secr inh -5.
`O=C(N/N=C/c1ccc(Cl)cc1Cl)c1n[nH]c2c1CCCC2` gave TDP1 cell noCPT 2.9µM*, DT40 TDP1 CPT 2.9µM*, HT1080 IDH1KD tx 6.5µM*, ALOX12 inh 13%, HT1080NT lethal 8.2µM* and IL1B secr inh 4.
Screening COc1ccc(Nc2cc(C(=O)NCc3ccccc3)c3ccccc3n2)cc1 returned TDP1 cell noCPT -26%, DT40 TDP1 CPT inconclusive and ALOX12 inh -29%.
`COc1cc2c(cc1OC)C(C)N(C(=O)/C=C/c1cc(OC)c(OC)c(OC)c1)CC2` (configuration not stated) gave TDP1 cell noCPT 8.2µM*, DT40 TDP1 CPT 15µM*, HT1080 IDH1KD tx -7%, ALOX12 inh -5%, HT1080NT lethal -1% and IL1B secr inh -22.
`COc1ccc(-c2cc3c(nn2)-c2ccccc2C3=O)cc1` gave TDP1 cell noCPT 16µM*, DT40 TDP1 CPT 26µM*, HT1080 IDH1KD tx -15%, ALOX12 inh 8%, HT1080NT lethal -24% and IL1B secr inh 23.
`O=C(O)c1csc2c1sc1ccccc12` gave ALOX12 inh 0%.
For COc1cccc(C(C(=O)NC2CCCC2)N2CCN(c3cc(C)nc4ccccc34)CC2)c1OC (configuration not stated) the results were TDP1 cell noCPT 21µM*, DT40 TDP1 CPT 23µM*, HT1080 IDH1KD tx -4%, ALOX12 inh 7%, HT1080NT lethal -11% and IL1B secr inh -20.
O=C(CCc1ccccc1)NNC(=S)NC(=O)c1ccccc1 was read as TDP1 cell noCPT 15µM*, DT40 TDP1 CPT 7.3µM*, HT1080 IDH1KD tx 11µM*, ALOX12 inh inconclusive, HT1080NT lethal inconclusive and IL1B secr inh 0.
For COc1ccccc1C(c1nnnn1CCc1ccccc1)N1CCCCCC1 (configuration not stated) the results were TDP1 cell noCPT 23µM*, DT40 TDP1 CPT inconclusive, HT1080 IDH1KD tx inconclusive, ALOX12 inh 64%, HT1080NT lethal inconclusive and IL1B secr inh -22.
For c1ccc(-c2ncn(CC3CCCO3)c2-c2cccc3cnccc23)cc1 (configuration not stated) the results were ALOX12 inh 19%.
O=C(NCc1ccccc1F)c1nc2sccn2c1Br was read as ALOX12 inh -1%.
`CCC(=O)N(C1CCOCC1)C1CCN(Cc2ccc(OC)c(OC)c2)CC1` gave ALOX12 inh 77%.
`CCn1cc(S(=O)(=O)c2ccc(C)cc2)c(=O)c2cc(F)c(N3CCN(C)CC3)cc21` gave TDP1 cell noCPT -12%, DT40 TDP1 CPT -9%, HT1080 IDH1KD tx -1%, ALOX12 inh 9%, HT1080NT lethal -1% and IL1B secr inh 4.
